Measurements as given in PubChem BioAssay AID488815 (Broad Institute, 2010).
Results with a measured potency or affinity are listed apart. Results filed as inconclusive are left out. No rule for the calls is given here.

Target: CAAX prenyl protease 1 (Saccharomyces cerevisiae (strain ATCC 204508 / S288c)) (UniProt P47154)
Experiment: Ste24 protease inhibitors, dose response, biochemical, S. cerevisiae, plate reader, cherry-pick (AID 488815);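 also: 0% = neutral control wells and -100% = no enzyme wells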
Details: yeast Ste24 protease activity; series mostly up to 10 µM; activity change, negative = inhibition: at the top concentration

Chain of CAAX prenyl protease 1 (Saccharomyces cerevisiae (strain ATCC 204508 / S288c)) (P47154 whole entry, looked up): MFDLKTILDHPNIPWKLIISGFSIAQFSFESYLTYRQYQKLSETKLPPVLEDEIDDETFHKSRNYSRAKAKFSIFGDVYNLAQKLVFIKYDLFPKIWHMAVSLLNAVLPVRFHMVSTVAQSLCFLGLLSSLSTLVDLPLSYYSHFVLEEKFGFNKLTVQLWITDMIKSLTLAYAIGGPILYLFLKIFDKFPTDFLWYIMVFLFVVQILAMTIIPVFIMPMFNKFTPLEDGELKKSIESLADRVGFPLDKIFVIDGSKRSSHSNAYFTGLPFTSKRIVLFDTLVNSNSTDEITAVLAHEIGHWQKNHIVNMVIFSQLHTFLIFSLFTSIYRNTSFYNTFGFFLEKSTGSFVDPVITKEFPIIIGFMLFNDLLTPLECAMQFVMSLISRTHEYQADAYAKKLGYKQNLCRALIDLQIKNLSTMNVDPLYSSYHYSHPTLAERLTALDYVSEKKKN

Activity change, negative = inhibition, inactive:
COc1ccc(C)cc1NC(=O)CN1C(=O)COc2ccc(S(=O)(=O)N3CCOCC3)cc21 29.9%
CC(C)N1CCN(Cc2ccc(OCc3ccccc3)cc2)CC1CCO (stereo not given) 15.4%
CC(C)(C)C(=O)C[n+]1ccc(C(N)=O)cc1 -13.2%
Cc1ccc(C(=O)c2c3ccccc3[n+]([O-])n2CCO)cc1 0.667%
CN1CCN(Cc2c(C(=O)N/N=C/c3cccc(Br)c3)nnn2-c2nonc2N)CC1 13.2%
O=C(COC(=O)c1ccc(S(=O)(=O)N2CCCC2)cc1)NCc1ccccc1 33.6%
CCN(Cc1ccccc1)S(=O)(=O)c1ccc(C(=O)N(CCCN(C)C)c2nc3c(C)c(C)ccc3s2)cc1 -16.7%
C=C(C)CSc1nc2sc3c(c2c(=O)n1-c1ccc(OC)cc1)CCN(C)C3 27.2%
O=C(O)c1ccc2cccc(Cl)c2c1O 14%
COc1ccc(C(CNC(=O)COc2cc(C)c(Cl)c(C)c2)N2CCCCC2)cc1 (stereo not given) 8.59%
CCN1CCN(CC(O)COc2ccc3c(C)cc(=O)oc3c2)CC1 (stereo not given) 34.4%
Nc1c(C(=O)Nc2cccc(C(=O)O)c2)sc2nc3c(cc12)CCCC3 -6.49%
c1cnn(Cc2cnc(N3CCOCC3)s2)c1 11%
COC(C[C@@H](O)C[C@H](O)[C@H](C)OCc1ccccc1)OC 10.2%
COc1ccc(S(=O)(=O)NCC2CCCO2)cc1NC(=O)c1ccccc1F (stereo not given) 9.65%
COc1ccc(C(C(=O)NC2CCCCC2)N(C(=O)c2snc(C(N)=O)c2N)c2ccc(OC)cc2OC)cc1 (stereo not given) -15%
CCOc1ccc(NC(=O)CCSc2ccc(C)cc2)cc1 39.6%
COc1ccc(Cl)cc1Nc1nc(C)nc2c1oc1ccccc12 -11.6%
Cc1ccc(NS(=O)(=O)c2ccc(NC(=O)N3CCCCC3)cc2)cc1 1.82%
CCOC(=O)c1cc(-c2ccccc2)sc1NC(=O)C(C)Sc1nnnn1C (stereo not given) 40.8%
CCN(CC)c1ccc(C(=O)c2ccccc2C(=O)O)c(O)c1 13%
Nc1c(Cl)cc(C2=NCCn3nc4cc(C(F)(F)F)ccc4c32)cc1Cl -4.63%
CC(C)N1CCN(S(=O)(=O)c2ccc3ccccc3c2)CC1 4.94%
COc1cccc(C2CC(c3ccc(Br)cc3)=NN2C(=O)c2ccncc2)c1OC (stereo not given) 6.74%
O=C(CN(C1CCCCC1)C1CCCCC1)N1CCc2ccccc2C1 30.3%
O=C(C1CCC(=O)N(C2CC2)C1)N1CCN(c2ccccc2Cl)CC1 (stereo not given) 18.6%
COc1ccc(-c2cc(C(=O)NCCCN3CCCC3=O)c3ccccc3n2)cc1 49.3%
Cc1nc(N2CCCCC2)c2c(C)c(C(=O)Nc3ccccc3C(F)(F)F)sc2n1 -7.43%
COC(C[C@@H]1O[C@@H]1C(=O)[C@@H](C)OCc1ccccc1)OC 36.5%
CCC1CCCCN1C(=O)NC(=O)c1ccccc1 (stereo not given) 29%
C=C(C)C1(O)OC(=O)C=C1OC (stereo not given) 21.2%
CC1CCN(C(=O)C2CCN(S(=O)(=O)c3ccc(-n4cnnn4)cc3)CC2)CC1 16.5%
CC(/C=N\NC(=O)CN1CCN(S(=O)(=O)c2ccc(C)cc2)CC1)=C\c1ccccc1 12.6%
COC(C/C=C/[C@H](O)[C@@H](C)OCc1ccccc1)OC 17%
CCn1nc(C)cc1C(=O)NC1CC(C)(C)Cc2c1cnn2-c1cccc(F)c1 (stereo not given) 22.5%
O=C(Nc1ncccn1)c1ccc([N+](=O)[O-])cc1 14.3%
O=C(c1cc(-c2ccccc2)nc2ccccc12)N1CCN(c2ccccn2)CC1 15.8%
CC(C)C[C@H](NC(=O)c1nc[nH]c1C(=O)N1CCNCC1)C(=O)OCc1ccccc1 22.1%
Cc1nc(N2CCOCC2)c2cc(-c3ccccc3)sc2n1 12.8%
COc1cccc(-c2nc(C#N)c(N3CCN(C(=O)c4ccco4)CC3)o2)c1 20.7%
